Assay results from PubChem BioAssay.

biological target: Concanavalin-A (Canavalia ensiformis) (UniProt P02866); assay: compounds binding concanavalin A lectin – biochemical, small-molecule microarray, Alexa647 label, 635 nm, artefact control for SMM control protein annotation, primary screen (AID 1127); settings: ConA-A647 binding fluorescence, higher = more signal;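 further: z combines 667 nm emission intensity with signal-to-noise across three replicate slides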
Sequence (P02866 whole entry, looked up): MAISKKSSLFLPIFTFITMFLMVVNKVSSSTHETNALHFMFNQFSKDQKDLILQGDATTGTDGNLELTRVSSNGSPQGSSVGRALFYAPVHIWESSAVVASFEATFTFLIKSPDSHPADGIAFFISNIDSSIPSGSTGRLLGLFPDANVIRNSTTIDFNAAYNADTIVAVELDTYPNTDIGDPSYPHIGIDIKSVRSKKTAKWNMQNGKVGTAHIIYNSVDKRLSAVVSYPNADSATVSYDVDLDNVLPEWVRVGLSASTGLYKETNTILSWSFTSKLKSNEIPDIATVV

Structure (SMILES)	composite z-score
CCOC(=O)C[C@H]1[C@H](OC(=O)c2ccccc2-c2ccccc2)[C@@H](NC(=O)c2ccc3ccccc3n2)c2cc(OCCCO)ccc2N1C(=O)Cc1ccc(OC)cc1	0.0562
CCOc1cc(C(O)C2C=CC3C(=O)NC(=O)C3N2Nc2ccc(Cl)cc2Cl)ccc1O (stereo unspecified)	-0.915
Cc1ccc(NN2C(C(O)c3c(F)cccc3Cl)C=CC3C(=O)N(C4CCCCC4)C(=O)C32)cc1 (stereo unspecified)	1.19
CCOC(=O)C[C@H]1[C@H](OC(=O)c2ccc(-c3ccccc3)cc2)[C@@H](NC(=O)CC(C)C)c2cc(OCCCO)ccc2N1C(=O)c1ccc2ccccc2n1	1.07
COC(=O)[C@@]1(Cc2ccccc2)[C@H]2c3cc(C(=O)N4CCCC4)n(CCc4ccccn4)c3C[C@H]2CN1C(=O)c1ccccc1	0.606
Cc1ccc(S[C@]2(C(=O)NC(C)C)CC(=O)N(Cc3cc(C(F)(F)F)cc(C(F)(F)F)c3)[C@@H]2c2ccc(CO)cc2)cc1	-0.534
